# PubChem BioAssay (NCATS)
# Records with an inconclusive call do not appear. A call without a number means that no potency is given here. Calls of active or inactive are those of the source. Calls follow the shape of the dose curve; as a rule, active = well fitted cell-killing curve with a large enough effect; inconclusive = small, poorly fitted or top-dose-only effect, or effect the other way; inactive = flat fitted curve, though single readings scatter.
# Experiment: qHTS of pediatric cancer cell lines to identify multiple opportunities for drug repurposing: Confirmatory screen for Rh18 cells (AID 1347125); also: nearly all actives have a fitted effect of over 55% in size
# Details: Rh18 rhabdomyosarcoma cells, viability; series mostly up to 45.9 µM
# Excerpt: Drug repurposing or repositioning has been offered as a strategy for drug development in oncology programs. This approach has special potential for childhood cancers and other rare or orphan diseases, where the expected return on new drug development has been a disincentive to pharmaceuticals.
# In this project we exploit the poly-pharmacology of drugs to discover new indications via phenotypic screening of a panel of 19 well-characterized cell lines derived from solid tumors seen in children and adolescents. The goal is to identify approved drugs with previously unrecognized anticancer properties that has the potential to reveal new mechanisms and biological processes involved in carcinogenesis or drug resistance. We employed a titration-based paradigm (quantitative high-throughput screening or qHTS), where all compounds were tested at multiple concentrations for their effect on cell viability. Concentration-response curves (CRCs) were derived directly from the primary screen, and both potency and efficacy values were used to identify compounds with robust bioactivity profiles. We screened the NIH Chemical Genomics Center (NCGC) Pharmaceutical Collection (NPC) and Mechanism Interrogation Plate (MIPE) small molecule collections of approved and investigational compounds against these cell lines; and measured metabolically active cells after 48 hours of compound treatment as a proxy for cell viability.
# Assay Submitter: Nathalia J. Martinez, National Center for Advancing Translational Sciences, National Institutes of Health, Rockville, MD, USA; email: natalia.martinez@nih.gov
# [1] Shen, M et al. Quantitative high-throughput phenotypic screening of pediatric cancer cell lines identifies multiple opportunities for drug repurposing. Oncotarget 2017 Dec 19;9(4):4758-4772. PMID 29435139.
# The cells were obtained from University of North Carolina (UNC), Pediatric Preclinical Testing Program (PPT), and Coriell Institute (CI).
# qHTS cell viability assay:
# Cells were assayed in growth media at a density of 500-1,000 cells/well. Five microliters of cells were dispensed into 1,536-well, white, solid-bottom, TC-treated plates (Greiner Bio One) using a multidrop dispenser and incubated at 37 degrees C, 5% CO2, under a humidified atmosphere for 5 hours. Twenty-three nanoliters of compounds and controls (neutral control DMSO or positive control bortezomib at final concentration of 2.3 µM) were subsequently transferred by Kalypsys pintool. For primary screens, the MIPE collection was tested at 11-point dilutions (final concentrations range from 0.78 nM to 46 µM) and the NPC collection at 8-point dilutions (final concentrations range from 0.59 nM to 46 µM). Compounds tested in follow-up screens were assayed at 11-point dilutions. Cells were incubated for 48 hours, followed by addition of 3 µL of CellTiter-Glo (Promega). After a 15 min incubation at room temperature, samples were analyzed for luminescence intensity using a ViewLux High-throughput CCD imager equipped with clear filters.
# Potency is read from the fitted curve at half-maximal effect.
row,SMILES,Potency
1,CC(C)N[C@@H]1CCn2c(=O)[nH]c3cccc(c32)[C@@H]1O,inactive
2,CC[C@@]1(O)C(=O)OCc2c1cc1n(c2=O)Cc2cc3ccccc3nc2-1,0.827 µM (active)
3,CC(C)[C@]12O[C@@H]1[C@@H]1O[C@]13[C@]1(O[C@H]1C[C@@H]1C4=C(CC[C@@]13C)C(=O)OC4)[C@H]2O,0.0827 µM (active)
4,Cc1[nH]nc2ccc(-c3cncc(OC[C@@H](N)Cc4c[nH]c5ccccc45)c3)cc12,4.65 µM (active)
5,CC[C@@H]1[C@@H](C)O[C@@](O)([C@@H](C)[C@H](O)[C@H](C)[C@H]2OC(=O)C=CC=C[C@@H](C)[C@@H]([C@@H](C)[C@@H](O)[C@H](C)[C@@]3(O)C[C@H](O[C@H]4C[C@H](O)[C@H](O)[C@H](C)O4)[C@H](CC)[C@@H](C)O3)OC(=O)C=CC=C[C@@H]2C)C[C@H]1O[C@H]1C[C@H](O)[C@H](O)[C@H](C)O1,inactive
6,C[C@H]1CCCC=CC2C[C@H](O)C[C@@H]2[C@H](O)C=CC(=O)O1 (stereo partly specified),0.104 µM (active)
7,CC(C)(O)C=CC(=O)[C@](C)(O)[C@H]1[C@H](O)C[C@]2(C)[C@@H]3CC=C4[C@@H](C=C(O)C(=O)C4(C)C)[C@]3(C)C(=O)C[C@@]12C,0.147 µM (active)
8,CS(=O)(=O)c1ccc(C(=O)C2C(=O)CCCC2=O)c([N+](=O)[O-])c1,inactive
9,O=C1C(I)=CC(=C(c2cc(I)c(O)c(I)c2)c2ccccc2C(=O)O)C=C1I,inactive
10,O=c1[nH]c2ccc(Cl)cc2c(N[C@@H]2CN3CCC2CC3)c1-c1nc2ccccc2[nH]1,26.1 µM (active)
11,CC=C(C)C(=O)N[C@@H](c1ccccc1)[C@@H](O)C(=O)O[C@H]1C[C@@]2(O)[C@@H](OC(=O)c3ccccc3)[C@@H]3[C@]4(OC(C)=O)CO[C@@H]4C[C@H](O)[C@@]3(C)C(=O)[C@H](OC(C)=O)C(=C1C)C2(C)C,inactive
12,C[C@]12Cc3cn[nH]c3C[C@@H]1CC[C@@H]1[C@H]2CC[C@@]2(C)[C@H]1CC[C@]2(C)O,inactive
13,COc1cc([C@@H]2c3cc4c(cc3[C@@H](O)C3COC(=O)C32)OCO4)cc(OC)c1O (stereo partly specified),inactive
14,C[C@@H]1CC[C@@]2(OC1)O[C@H]1C[C@H]3[C@@H]4CC=C5C[C@@H](O[C@@H]6O[C@H](CO)[C@@H](O[C@@H]7O[C@@H](C)[C@H](O)[C@@H](O)[C@@H]7O)[C@H](O)[C@@H]6O[C@@H]6O[C@@H](C)[C@H](O)[C@@H](O)[C@@H]6O)CC[C@]5(C)[C@@H]4CC[C@]3(C)[C@@H]1[C@H]2C,10.4 µM (active)
15,O=C(O)COc1nc(Cl)c(Cl)cc1Cl,inactive
16,CC[C@H]1C=CC=CC[C@@H](C)[C@H](O)[C@@](C)(O)C(=O)[C@@H](C)[C@H](O)[C@@H](C)C(=O)[C@@H](C)[C@H](O)[C@@H](C)C=CC(=O)O[C@@H]2[C@@H](C)[C@H](CC1)O[C@]1(CC[C@H](C)[C@H](C[C@@H](C)O)O1)[C@H]2C,inactive
17,O=C(N[C@H]1CN2CCC1CC2)c1ccc(Cl)cc1,inactive
18,CC=C(C)C(=O)O[C@H]1C(C)=C2[C@@H]3OC(=O)[C@@](C)(O)[C@@]3(O)[C@@H](OC(=O)CCC)C[C@](C)(OC(C)=O)[C@@H]2[C@@H]1OC(=O)CCCCCCC,inactive
19,CC(=O)[O][Hg][c]1ccccc1,4.65 µM (active)
20,CC(C)(C)C(O)C(Oc1ccc(Cl)cc1)n1cncn1 (stereo unspecified),inactive
21,O=[N+]([O-])c1c(Cl)c(Cl)cc(Cl)c1Cl,inactive
22,Cc1ccccc1-n1c(Cn2cnc3c(N)ncnc32)nc2cccc(C)c2c1=O,inactive
23,CCC(=O)OC1CCC2C3CCC4=CC(=O)CC[C@@]4(C)C3CC[C@]12C (stereo partly specified),inactive
24,C[C@@]12OC(=O)[C@]1([C@@H](O)[C@@H]1C=CCCC1)NC(=O)[C@H]2CCCl,1.17 µM (active)
25,CC1=C(O)C(=O)C=C2C1=CC=C1[C@@]2(C)CC[C@@]2(C)[C@@H]3C[C@](C)(C(=O)O)CC[C@]3(C)CC[C@]12C,2.33 µM (active)
26,O=C(O)CCCOc1ccc(Cl)cc1Cl,inactive
